Screening data as filed in PubChem BioAssay.
Mac1 fbg inh: inhibitors of CD11b/CD18 adhesion to fibrinogen, primary screen, K562 cells, luminescence | ATPlite luminescence; Mn2+ added to activate the integrin | inhibition, % at 10 µM | Integrin beta-2 (Homo sapiens) + Integrin alpha-M (Homo sapiens), P05107+P11215 | AID 1497, 2009 | 93,000 compounds, 0.54% hits;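 active = primary inhibition of 50% or more at 10 µM, then 40% or more on retest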
FAK inh: FAK kinase inhibitors, primary screen, biochemical | Focal adhesion kinase 1 (Homo sapiens), Q05397 | biochemical FAK kinase activity assay | inhibition, %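 (tested at 7 µM)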 | 97,000 compounds, 0.84% hits; in the data active = inhibition above about 19%;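 also: 0% = DMSO and 100% = reference compound high control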
D1 mod: D1 CRE-luciferase signal change, two-sided – cell-based, HEK293 D1, dopamine EC30, D1 allosteric modulator project, primary screen. D(1A) dopamine receptor (Homo sapiens), P21728. B-score at 10 µM. 58,000 compounds, 5.9% hits. AID 641, 2007. dopamine EC30 potentiation; actives deviate in either direction;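 active = luminescence count or its row- and column-corrected plate score outside the 99.7% band of the plate's sample wells, on either side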
Target sequence (P21728 whole entry, looked up): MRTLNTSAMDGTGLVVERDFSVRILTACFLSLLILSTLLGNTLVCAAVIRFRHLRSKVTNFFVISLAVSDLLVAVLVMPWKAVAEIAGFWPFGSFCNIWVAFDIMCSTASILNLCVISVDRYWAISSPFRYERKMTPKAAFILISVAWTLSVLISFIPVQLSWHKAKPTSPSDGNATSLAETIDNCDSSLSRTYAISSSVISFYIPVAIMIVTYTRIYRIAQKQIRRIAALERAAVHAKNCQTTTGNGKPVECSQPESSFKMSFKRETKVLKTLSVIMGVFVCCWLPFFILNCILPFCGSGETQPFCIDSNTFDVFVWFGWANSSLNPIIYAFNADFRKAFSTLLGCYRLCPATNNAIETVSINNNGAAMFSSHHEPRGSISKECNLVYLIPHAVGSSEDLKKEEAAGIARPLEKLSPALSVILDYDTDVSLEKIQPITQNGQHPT
Mac1 fbg enh: enhancers of CD11b/CD18 adhesion to fibrinogen, primary screen, K562 cells, luminescence | Integrin beta-2 (Homo sapiens) + Integrin alpha-M (Homo sapiens), P05107+P11215 | ATPlite luminescence | activation, % at 10 µM | 93,000 compounds, 0.07% hits;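 active = 10 µM primary screen giving 50% or more activity, confirmed by 40% or more on retest at that dose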
DAT uptake mod: changed hDAT dopamine uptake under cocaine IC80, either direction, primary screen, cocaine antagonist project, cell-based, LLC-PK1 hDAT, [14C]-dopamine uptake, MLSMR | LLC-PK1 hDAT cells, [14C]-dopamine uptake with cocaine IC80; actives deviate in either direction | 110,000 compounds, 1.3% hits | B-score at 10 µM | Sodium-dependent dopamine transporter (Homo sapiens), Q01959;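 active = Z score or B-score, a plate-position-corrected score, falls beyond the plate's 99.7% confidence bounds, in either direction; inactive = both scores lie inside the 99.7% bounds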;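 also: scored against the spread of the other compound wells on the same plate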
Pyk2 oligo antag: antagonists of Pyk2 self-association, primary screen, Q293 cells, FERM NanoBiT luminescence, HTS | Protein-tyrosine kinase 2-beta (Homo sapiens), Q14289 | stronger effect = lower value | z-score (the deposit names both 25 µM and 10 µM) | 99,000 compounds, 0.83% hits | AID 1347419, 2020;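 active = Z-score of -3 or lower, scaled per plate to the spread of control and sample wells; inactive = z-score above -3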;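 also: negative z-score means lost luminescence so less FERM oligomerization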
* = called active by the depositor; x = not tested or not shown. The entries come from a sample that favours hits as a whole.

SMILES | Mac1 fbg inh | FAK inh | D1 mod | Mac1 fbg enh | DAT uptake mod | Pyk2 oligo antag
COC(=O)c1ccccc1NS(=O)(=O)c1ccc2c3c(cccc13)C(=O)N2 | -4.6 | 10.3 | 0.151 | 5.1 | 1.09 | -3.67*
COc1ccc2nc(-n3c(O)c(C4=c5ccccc5=NC4=O)[nH]c3=S)sc2c1 | -19.9 | x | x | -4.4 | x | -3.17*
CSc1ncc(Cl)c(C(=O)C(C#N)c2nc3c(C)cc(C)cc3c(=O)[nH]2)n1 (configuration not stated) | x | x | -0.0215 | x | -1.03 | -3.03*
CCOC(=O)N1C2=NC(C(=O)OC)=C(C(=O)OC)[C@@H]3N(Cc4ccccc4)c4ccccc4[C@]23C[C@H]1C(=O)OC | x | x | x | x | 0.373 | x
CCc1ccc(N2CCCn3c2nc2c3c(=O)n(CCN3CCOCC3)c(=O)n2C)cc1 | -3.5 | x | -0.384 | -3.3 | x | x
COc1ccccc1C(c1nnnn1Cc1ccccc1)N1CCN(c2nc3ccccc3s2)CC1 (configuration not stated) | -7.6 | x | 0.114 | -1.2 | -0.236 | -3.83*
Cc1cc(NC(=O)CC23CC4CC(C2)CC(CC(=O)Nc2cc(C)on2)(C4)C3)no1 | -5.5 | 0.5 | -0.712 | 0.8 | 0.0661 | -0.52
O=C(CSc1nc2ccc([N+](=O)[O-])cc2[nH]1)NCCc1ccccc1 | x | -3.3 | x | x | -1.86 | 1.4
O=C(COC(=O)c1cccnc1Nc1cccc(C(F)(F)F)c1)NCCN1C(=O)CSC1=O | 6.8 | 5.2 | x | -2.7 | 3.52* | 1.01
c1nc(N2CCCC2)c2[nH]cnc2n1 | x | 33.8* | x | x | 0.452 | 0.91
CN(C)c1ccc(/C=C/c2ccc3ccccc3[n+]2C)cc1 | 79.1* | x | x | -6.7 | x | x
CC(=O)N1CCc2cc(NC(=O)c3ccc(C)cc3)ccc21 | 0.3 | 1.3 | -2.59* | -4.1 | -0.926 | -0.67
c1ccc(OCCSc2nnnn2-c2ccccc2)cc1 | 21.0 | -3.9 | -0.537 | -4.5 | -0.547 | -2.4
Cc1ccc(-c2csc(NC(CO)c3nc4ccccc4n3CCOCCO)n2)cc1 (configuration not stated) | x | x | x | x | 2.75* | x
Cc1ccc(-c2nnc(N3CCCCC3)c3ccccc23)cc1S(=O)(=O)NCC1CCCO1 (configuration not stated) | 28.7 | 3.2 | x | -3.3 | 0.849 | -1.2
Cc1ccc(S(=O)(=O)N2CCC[C@H]2C(=O)OC(C)C(=O)Nc2ncc(Cl)cc2Cl)cc1 (some centres not stated) | -11.5 | 0.5 | x | 6.2 | -0.425 | 0.96
CCN(CC)S(=O)(=O)c1ccc(OC)c(NC(=O)c2cccc([N+](=O)[O-])c2C)c1 | x | -1.5 | x | x | -7.69* | -0.36
CCOC(=O)C1CCN(C(=O)c2sc3ncnc(N4CCC(C)CC4)c3c2C)CC1 | x | -9.3 | x | x | 2.47* | -0.06
COc1ccc(OC)c(C(=O)CSc2nnc(Cc3cccs3)n2CCc2ccccc2)c1 | x | 2.6 | x | x | 0.996 | -0.84
CCOC(=O)c1sc(NC(=O)CSc2nnc(C(C)C)n2CC)nc1C | -2.3 | -10.2 | 1.02 | -0.1 | 2.54* | 0.42
CSC1=C(C#N)C(c2ccccc2Cl)C(C(C)=O)=C(C)N1 (configuration not stated) | x | 11.1 | x | x | -0.00823 | -3.13*
c1ccc(Cn2nnnc2C(c2ccccc2)N2CCN(c3nc4ccccc4s3)CC2)cc1 (configuration not stated) | 10.0 | 0.3 | x | -5.0 | 1.46 | -4.06*
CC(/C=N/NC(=O)c1ccc(Br)cc1)=C\c1ccccc1 | 7.2 | 9.3 | x | 8.8 | 0.402 | -0.27
OCCN(CCO)c1ncnc2c1sc1nc(N3CCOCC3)c3c(c12)CCCC3 | 3.0 | -1.1 | x | 4.6 | 4.06* | -0.93
CN(CC(=O)Nc1cccc2ccccc12)C(=O)/C=C/c1cccs1 | 4.3 | x | x | -0.2 | x | x
SMILES | Mac1 fbg inh | FAK inh | D1 mod | Mac1 fbg enh | DAT uptake mod | Pyk2 oligo antag
O=C(c1ccc2c3n(nc2c1)-c1ccccc1CO3)N1CCCCC1 | x | x | x | x | 2.56* | x
COc1ccc(NS(=O)(=O)c2ccc(-n3nnc4ccccc43)c([N+](=O)[O-])c2)cc1 | 6.7 | 6.1 | x | 0.3 | -0.185 | -1.56
CCCCn1c(=O)[nH]c(=O)c2c1nc(CN1C(=O)c3ccccc3S1(=O)=O)n2CCC | 8.8 | 0.1 | 9.82* | -8.9 | 1.88 | -1.69
Cc1cc(C)cc(NC(=O)CCN2CC(C)OC(C)C2)c1 (configuration not stated) | -8.0 | -0.9 | 0.272 | -0.5 | -0.889 | 3.41
O=C(c1ccc2c3n(nc2c1)-c1ccccc1CO3)N1CCOCC1 | x | x | x | x | 1.2 | x
COc1cccc(N2CCN(Cc3nc4ccccc4c(=O)[nH]3)CC2)c1 | 0.5 | -0.6 | -0.016 | 3.7 | 2.22* | 0.08
CCCn1c(C)nc2c(c1=O)c1nc3ccccc3nc1n2CCC1=CCCCC1 | 0.1 | 4.1 | 1.63 | 62.5* | 2.29 | 0.57
CCCC(=O)Nc1nc(C)c(-c2csc(Nc3ccccc3OC)n2)s1 | 2.7 | 3.2 | x | 9.4 | 0.354 | x
COC(=O)C(O)(CC(=O)Nc1ccc(OC)cc1)C(F)(F)F (configuration not stated) | x | -0.3 | x | x | -0.278 | 1.72
CC(=O)N(C(C)=O)S(=O)(=O)c1ccc(N=NN2CCOCC2)cc1 | x | x | x | x | x | -0.8
COC(=O)c1cn(-c2ccccc2)nc1-c1ccncc1 | -8.9 | 5.3 | x | -1.3 | 1.79* | 0.9
CN1c2ccccc2C(O)=C(C(=S)Nc2ccccc2)S1(=O)=O | 6.6 | -1.0 | x | -2.9 | -0.23 | -1.15
Cc1nnc(NC(=O)C2CCCO2)s1 (configuration not stated) | x | x | x | x | 0.314 | 0.48
Oc1ccc(-n2cnnn2)cc1 | 2.9 | 0.7 | x | 2.4 | -0.675 | 1.55
COc1ccc(C(=O)/C=C/Nc2ccc([N+](=O)[O-])cc2C)c(OC)c1 | 5.2 | -0.7 | x | 47.9 | -0.773 | 0.23
CCSC1=C(C#N)C2(CCCC2)C(C#N)=C(N)N1 | -3.4 | -5.6 | 1.45 | 2.1 | -2.72* | -0.81
Cc1ccc(/C=C/C(=O)Nc2nnc(SCc3ccc(C#N)cc3)s2)o1 | -15.9 | x | x | 74.7 | x | x
O=C1N(c2cccc(Cl)c2)C(c2ccc(Cl)cc2)N2CCCN12 (configuration not stated) | 4.7 | x | x | -3.0 | x | x
O=C(NCCCN1CCCCCC1)C1CC(=O)N(CCc2ccccc2)C1 (configuration not stated) | -1.6 | 15.3 | -0.542 | 81.8* | -0.231 | 0.59
O=C(Cn1c(CN2CCCCC2)nc2ccccc2c1=O)NCc1ccco1 | 66.6 | -1.0 | -0.907 | 0.9 | 0.34 | -0.77
Cc1ccc(SCc2cn3c(C)csc3n2)cc1 | 10.0 | -2.0 | -4.63* | 0.1 | 0.454 | -0.32
CCOC(=O)c1sc(NC(=O)c2c(C)nn(Cc3ccccc3)c2C)cc1C | 92.4 | -1.3 | -3.2* | -9.2 | 1.97 | -1.74
CCOC(=O)N1CCC(Nc2ncnc3c2cnn3-c2ccc(C)cc2C)CC1 | 18.4 | 1.2 | -3.66* | 1.6 | 0.356 | x
Cc1ccc(-c2nc3sc4c(N)ncnc4c3c3c2CCCC3)cc1 | -8.3 | -31.1 | x | -1.5 | -4.94* | 1.27
CCCn1c(NCc2ccco2)nc2c1c(=O)n(C)c(=O)n2C | x | 1.3 | x | x | -0.233 | 0.03
